TIM10 inh = growth inhibitors of TIM10 yeast strain | S. cerevisiae TIM10 strain growth, BacTiter-Glo luminescence, 24 h | inhibition, % at 10 µM | 330,000 tested, 1.4% active | AID 463195;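 active means inhibition of 40% or more at the single tested concentration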;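 further: wild-type TIM10 isogenic control strain grown at permissive 25 °C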
tim10-1 inh = inhibits growth of tim10-1 mutant yeast; AID 463190; S. cerevisiae tim10-1 ts strain growth, BacTiter-Glo, 24 h; inhibition, % at 20 µM; 330,000 tested, 2.2% active;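 active means inhibition of at least 40%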;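 further: mutant grown at 25 °C; 0% = DMSO wells with yeast and 100% = wells holding no yeast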
NALP1 yeast inh = blocks the NALP1 inflammasome reconstituted in yeast; S. cerevisiae NALP1/ASC/caspase-1 growth, X-gal OD620, 72 h; inhibition, % at 10 µM; 280,000 tested, 0.61% active; AID 2071; in the data active means inhibition mostly above about 24%, no sharp cut-off; inactive means mostly below about 32%
tim23-1 inh = tim23-1 yeast growth inhibition. inhibition, % at 20 µM. S. cerevisiae tim23-1 growth, BacTiter-Glo luminescence, 24 h. 330,000 tested, 1.3% active;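 active means growth inhibition of the mutant yeast at or above 50%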;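 further: temperature-sensitive mutant grown at 25 °C; plate controls were DMSO-treated mutant yeast for no effect and medium wells lacking yeast for full effect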
NALP3 yeast inh = inhibitors of NALP3 inflammasome in yeast. inhibition, % at 10 µM. 330,000 tested, 0.39% active. Yeast reconstituted NLRP3/ASC/caspase-1, beta-gal luminescence, 24 h;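 active means inhibition of 50% or more; inactive means inhibition below 50%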;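 further: plate controls were induced DMSO wells for no effect and uninduced yeast grown without galactose for full effect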
PfHsp90 set2 = inhibits growth of yeast expressing Plasmodium falciparum Hsp90. inhibition, % at 9.4 µM. S. cerevisiae expressing PfHsp90, BacTiter-Glo ATP, 48 h; yeast lacking PDR1 and PDR3 efflux regulators. 310,000 tested, 0.32% active;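 active means every replicate shows inhibition above about 80%, whatever the replicate mean, limit read from the data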;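 further: 0% = DMSO neutral controls and 100% = 20 µM radicicol positive controls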
tim10-1 conf = tim10-1 yeast growth inhibition, confirmed. S. cerevisiae tim10-1 ts strain growth, BacTiter-Glo, 24 h. AID 463213. shares compounds with tim10-1 inh. inhibition, % at 20 µM. 7,400 tested, 56% active;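 active means inhibition of yeast growth at or above a set limit in either of two repeat tests at 20 µM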;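 further: tim10-1 mutant grown at permissive 25 °C to find synthetic lethal compounds; 0% = DMSO yeast wells and 100% = medium wells without yeast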
Active calls of the source: *; x = no result shown. A selection: hits, their analogues and other compounds. The true share with any hit is near 4.1%.

SMILES | TIM10 inh | tim10-1 inh | NALP1 yeast inh | tim23-1 inh | NALP3 yeast inh | PfHsp90 set2 | tim10-1 conf
CSc1ccccc1C(=O)NCCS(=O)(=O)N1CCN(c2ccc(F)cc2)CC1 | -4 | 3 | x | 5 | 11 | 40 | x
COc1ccc(S(=O)(=O)N2CCOC23CCN(S(=O)(=O)c2ccc(C)cc2)CC3)cc1 | 19 | 46* | x | 47 | 23 | 4 | 28
N#CCCN(Cc1ccccc1)C(=S)NC(=O)c1ccccc1 | 38 | 40* | 25 | 33 | 12 | -16 | 28
S=c1[nH]nc(-c2ccccc2Br)n1Cc1ccccc1 | 21 | 41* | -14 | 29 | 16 | 13 | 26
S=C(Nc1ccc(Cl)cc1)c1nc2ccccc2[nH]1 | 38 | 49* | 16 | 36 | 9 | -11 | 36*
O=C(COC(=O)Cc1cccc(C(F)(F)F)c1)NC1CCS(=O)(=O)C1 (centres undefined) | -3 | -18 | x | 0 | 11 | 15 | x
CCOc1ccccc1/C=C/C(=O)c1ccc(Cl)cc1 | 11 | 28 | 15 | 22 | 11 | 15 | x
COc1ccc2[nH]c(=O)c(CN(C3CCCCC3)C(c3nnnn3Cc3ccco3)C(C)C)cc2c1 (centres undefined) | 20 | 41* | 3 | 29 | 22 | -15 | 16
O=S(=O)(O)c1cccc2c(N=Nc3ccc(O)c4ncccc34)cccc12 | x | x | 5 | x | x | -4 | x
NC(=S)NC1CC2C=CC1C2 (centres undefined) | 13 | 6 | 19 | 13 | 8 | 13 | x
N#Cc1c(NC(=O)c2ccc(Cn3cc(Br)cn3)o2)sc2c1CCCCC2 | 36 | 32 | 6 | 41 | 14 | -71 | x
COc1ccccc1-c1nc(C(=O)NCC2CCCO2)cc2c1[nH]c1ccccc12 (centres undefined) | 22 | 43* | 19 | 47 | 5 | 13 | 32
O=C(c1ccc(S(=O)(=O)Nc2ccccc2F)cc1)N1CCCC1 | 4 | -3 | x | 9 | -2 | x | x
Cc1oc(=O)c(NC(=O)c2ccc(Cl)cc2)cc1C(=O)c1ccccc1 | 28 | 56* | 14 | 37 | 29 | 59 | 57*
CCOC(=O)N1CCC(NC(=O)c2ccccc2C(=O)O)CC1 | 13 | 12 | x | 7 | -2 | 2 | x
COc1cc(NC(=S)Nc2cccc(Cl)c2Cl)c(OC)cc1Cl | 35 | 42* | -16 | 37 | 18 | 11 | 25
CC(=O)Nc1ccc(C(=O)OCCc2ccccc2)cc1 | 16 | 42* | 24 | 46 | 24 | -3 | 33*
COc1cc(C(=O)O/N=C(\N)c2ccc([N+](=O)[O-])cc2)cc(OC)c1OC | 36 | 59* | 20 | 25 | -45 | -6 | 47*
O=[N+]([O-])c1cccnc1N1CCC(c2cc(-c3ccc(Cl)cc3Cl)n[nH]2)CC1 | 32 | 37 | 10 | 26 | 17 | -59 | x
CC(c1ccc(Cl)cc1)n1c(-c2ccc3ccccc3n2)n[nH]c1=S (centres undefined) | 30 | 37 | -1 | 48 | 21 | -6 | x
COc1ccccc1/C(C)=N/NC(=S)NCc1ccccc1 | 26 | 47* | -20 | 49 | 29 | -1 | 14
O=C(OC1CCCCC1=O)c1cccc(S(=O)(=O)N2CCOCC2)c1 (centres undefined) | 9 | -9 | x | 5 | 19 | -6 | x
CCCCCCCCCCCCN1[C@@H](CC(=O)O)c2cc(C(F)(F)F)ccc2S1(=O)=O | -4 | 64* | x | 4 | 4 | -3 | 14
COC(=O)c1[nH]c2ccc(Br)cc2c1NC(=O)CN1CCCc2ccccc21 | 23 | 46* | 13 | 35 | 14 | -18 | 34*
CCOC(=O)c1sc(N)nc1C(F)(F)F | x | x | x | x | x | -16 | x
Cc1ccc(S(=O)(=O)N2CCN(S(=O)(=O)N3CCOCC3)CC2)cc1C | -19 | 5 | 8 | -21 | 16 | x | x
CC(C)N(C(=O)[C@H]1C[C@H](CC(=O)NCCCn2ccnc2)C(=O)N2CCc3c([nH]c4ccc(Cl)cc34)[C@]12C)C(C)C | -2 | 7 | x | 26 | x | -41 | x

Compound activity deposited in PubChem by several laboratories.
